This passage reports growth results from PubChem BioAssay (NCI).

Holding throughout (assay): NCI-60 one-dose screen, 48 h (100 = growth as untreated, 0 = no growth, -100 = all killed)
In one assay the test system is NCI-H23 lung. Particulars: 10 µM.
A further assay has as its system HOP-92 NSCLC. To be noted: 10 µM.
The test system of a further assay is K-562 leukemia. To be noted: 10 µM.
The next assay has as its system MDA-MB-231 breast. Particulars: 10 µM.
The subject of another assay is RXF 393 renal. Particulars: 10 µM.
The next assay relates to LOX IMVI melanoma. Particulars: 10 µM.
The next assay deals with UO-31 renal. Particulars: 10 µM.
A further assay has as its system CCRF-CEM leukemia. Particulars: 10 µM.
The next assay has as its system MOLT-4 leukemia. Particulars: 10 µM.
For a further assay, the system named is SR leukemia. To be noted: 10 µM.
The test system of a further assay is HS 578T breast. To be noted: 10 µM.
In another assay the test system is T-47D breast. Particulars: 10 µM.
The subject of the next assay is SW-620 colon. To be noted: 10 µM.
In another assay the test system is MCF7 breast. Particulars: 10 µM.
In the next assay the test system is KM12 colon. Particulars: 10 µM.
Another assay has as its system MDA-MB-468 breast. Particulars: 10 µM unless noted.
The next assay concerns COLO 205 colon. Particulars: 10 µM.
The next assay relates to OVCAR-5 ovarian. Particulars: 10 µM.
The next assay concerns NCI-H522 lung. To be noted: 10 µM.
The test system of another assay is NCI/ADR-RES ovarian. To be noted: 10 µM.

About 83,000 compounds went through this panel and 20% of them were active in at least one assay; those are over-represented in the sample as a whole.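 96-well plates, one dose, 48 hours. Percent growth reported; active if below 10.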 A number with no mark means an inactive call. Active and inactive are the calls of the source.

Consider `CC(C)C[C@H](NC(=O)CNC(=O)C[C@H]1O[C@@H]2OC3(C)CC[C@H]4[C@H](C)CC[C@@H]([C@H]1C)[C@@]24OO3)B(O)O`, for which the growth with NCI-H23 lung is -2.35% (active); in the assay on HOP-92 NSCLC, -20.1% (active); in the assay on K-562 leukemia it was 4% (active); in the assay on MDA-MB-231 breast it was -68% (active); in the assay with RXF 393 renal, -81.6% (active); with LOX IMVI melanoma, -86.4% (active). For the same compound, the growth with UO-31 renal was 15.5%; in the assay on CCRF-CEM leukemia, -9.96% (active); in the assay on MOLT-4 leukemia, 1.81% (active); in the assay on SR leukemia it was 28.7%; in the assay with HS 578T breast it was 7.9% (active); in the assay with T-47D breast it was -32.8% (active). In addition, the growth in the assay with SW-620 colon is 1.51% (active); in the assay on MCF7 breast, 19.1%; with KM12 colon, -15.4% (active); with MDA-MB-468 breast, -60.8% (active).
In the case of `C=CC[Se]C(=O)c1ccc(C(=O)[Se]CC=C)s1`, the growth in the assay on HOP-92 NSCLC was -29.9% (active); with COLO 205 colon, -64.7% (active); in the assay with K-562 leukemia, -23.1% (active); in the assay with MDA-MB-231 breast it was -36.4% (active); in the assay with RXF 393 renal, -93.6% (active); with LOX IMVI melanoma, -75.6% (active). For the same compound, the growth in the assay on UO-31 renal is -98.1% (active); in the assay with CCRF-CEM leukemia, -12% (active); in the assay on MOLT-4 leukemia, -13.9% (active); with SR leukemia, -30% (active); in the assay with OVCAR-5 ovarian, -61.8% (active); in the assay on HS 578T breast, -22.1% (active). Also, the growth with T-47D breast was -40.4% (active); in the assay on SW-620 colon, -77.4% (active); in the assay with MCF7 breast it was -55.4% (active); in the assay on KM12 colon it was -85.1% (active); in the assay with MDA-MB-468 breast, -60.6% (active).
With `COC(=O)C[C@](O)(CCCC(C)C)C(=O)O[C@H]1C(OC)=C[C@@]23CCCN2CCc2cc4c(cc2[C@@H]13)OCO4`, the growth in the assay on NCI-H23 lung was -25% (active); with NCI-H522 lung, -59.4% (active); with COLO 205 colon, -2.77% (active); with K-562 leukemia, 3.55% (active); in the assay on MDA-MB-231 breast, 7.43% (active); in the assay with RXF 393 renal it was -8.52% (active). Also, the growth in the assay on LOX IMVI melanoma was -66.6% (active); in the assay with UO-31 renal, 6.22% (active); in the assay with CCRF-CEM leukemia it was 0.557% (active); in the assay with MOLT-4 leukemia it was 1.41% (active); in the assay on SR leukemia, -24.8% (active); in the assay with HS 578T breast, -4.94% (active). Also, the growth is -10.5% (active) in the assay on SW-620 colon, -6.98% (active) in the assay on MCF7 breast, 0.453% (active) in the assay with KM12 colon and -27.4% (active) with MDA-MB-468 breast.
Turning to `O=C(/C=C/c1ccccc1)c1nc2ccccc2n1Cc1ccc(F)cc1`, the growth is -45.9% (active) in the assay on NCI-H23 lung; -28.4% (active) with HOP-92 NSCLC; -8.55% (active) with K-562 leukemia; -89.3% (active) in the assay with RXF 393 renal; -78.5% (active) with UO-31 renal; -23.7% (active) in the assay with CCRF-CEM leukemia. For the same compound, the growth was -4.66% (active) in the assay on MOLT-4 leukemia, -16.4% (active) in the assay with SR leukemia, -15.1% (active) with OVCAR-5 ovarian and -41.3% (active) in the assay on KM12 colon.
Take `O=C(/C=C/c1ccc(Cl)cc1Cl)c1nc2ccccc2n1Cc1ccc(Br)cc1`: the growth in the assay on NCI-H23 lung was 72.3%; in the assay with HOP-92 NSCLC, 65.8%; in the assay on COLO 205 colon, 100%; in the assay on K-562 leukemia it was 53.5%; in the assay on RXF 393 renal, 58.2%; in the assay on UO-31 renal, 50.9%. For the same compound, the growth with CCRF-CEM leukemia is 5.89% (active); in the assay on MOLT-4 leukemia, 15.4%; in the assay with SR leukemia, 14.4%; in the assay on MCF7 breast, 17.1%; with KM12 colon, 82.7%; in the assay on MDA-MB-468 breast, 48.9%.
As for `COc1ccc2cc([C@H](C)C(=O)[Se]CCC#N)ccc2c1`, the growth was -82.1% (active) in the assay on HOP-92 NSCLC; -71% (active) in the assay with COLO 205 colon; 4.12% (active) in the assay on K-562 leukemia; -59.9% (active) with MDA-MB-231 breast; -82.3% (active) in the assay with RXF 393 renal; -66.6% (active) in the assay on LOX IMVI melanoma. The growth in the assay on UO-31 renal is -71.2% (active); with CCRF-CEM leukemia, 7.91% (active); in the assay on MOLT-4 leukemia it was 5.75% (active); in the assay on SR leukemia it was 0.13% (active); in the assay on HS 578T breast, -10.2% (active); in the assay with NCI/ADR-RES ovarian it was -14.4% (active). Besides, the growth with T-47D breast is 12%; in the assay on SW-620 colon, -22.9% (active); in the assay on MCF7 breast, -8.25% (active); in the assay with KM12 colon, 5.84% (active); with MDA-MB-468 breast, -56.6% (active).
For the compound `CC12CCC3(CCC(=O)NCCCNc4ccnc5cc(Cl)ccc45)[C@@](C)(OO[C@]3(C)O1)O2`, the growth was -43.6% (active) with NCI-H23 lung; 3.32% (active) in the assay on HOP-92 NSCLC; 14.4% with K-562 leukemia; -23.4% (active) in the assay on MDA-MB-231 breast; -47.1% (active) in the assay with RXF 393 renal; -78.1% (active) in the assay on LOX IMVI melanoma. Further, the growth in the assay on UO-31 renal was -50.1% (active); with CCRF-CEM leukemia, 3.78% (active); in the assay on MOLT-4 leukemia, 7.04% (active); in the assay with SR leukemia, 2.39% (active); in the assay with OVCAR-5 ovarian it was 4.68% (active); with HS 578T breast it was 11.4%. The growth with NCI/ADR-RES ovarian was -14.7% (active); in the assay with T-47D breast, 36.9%; with SW-620 colon, 28.9%; in the assay with KM12 colon it was 9.24% (active); in the assay on MDA-MB-468 breast, -38.3% (active).
As for `COC(=O)c1ccc(-n2cc(CCCN(CCNc3ccnc4cc(Cl)ccc34)C(=O)CCC(=O)O[C@@H]3O[C@@H]4OC5(C)CC[C@H]6[C@H](C)CC[C@@H]([C@H]3C)[C@@]46OO5)nn2)cc1`, the growth is 40.4% with NCI-H23 lung; 18.6% in the assay with HOP-92 NSCLC; 5.64% (active) in the assay with K-562 leukemia; 62.8% with MDA-MB-231 breast; 34.2% in the assay with RXF 393 renal; 8.12% (active) in the assay with LOX IMVI melanoma. Besides, the growth in the assay with UO-31 renal is 19.6%; in the assay with CCRF-CEM leukemia, 15.9%; in the assay on MOLT-4 leukemia it was -13.5% (active); in the assay on SR leukemia it was -10% (active); with OVCAR-5 ovarian it was 49.2%; in the assay on HS 578T breast it was 49.6%. Further, the growth in the assay with NCI/ADR-RES ovarian is 11.4%; in the assay on T-47D breast, 37.6%; with SW-620 colon, 31.6%; with KM12 colon, 32.6%; in the assay on MDA-MB-468 breast it was 33.3%.
In the case of `O=C(NC([Se])=NC1CCCCC1)c1ccccc1`, the growth with NCI-H23 lung is 19%; with HOP-92 NSCLC, 112%; in the assay on COLO 205 colon it was 49.2%; with K-562 leukemia, 59.2%; in the assay on RXF 393 renal it was 20.5%; in the assay on UO-31 renal, 6.45% (active). For the same compound, the growth with CCRF-CEM leukemia is 54.5%; in the assay on MOLT-4 leukemia it was 57.4%; with SR leukemia, 51.4%; in the assay with OVCAR-5 ovarian, 62.2%; with MCF7 breast it was 29.8%; in the assay on KM12 colon it was 35.5%.
`O=C(NCCCCC(c1ccc(F)cc1)c1ccc(F)cc1)Nc1ccc([N+](=O)[O-])c(C(F)(F)F)c1`: the growth with NCI-H23 lung is -10.2% (active); with HOP-92 NSCLC it was -36.2% (active); in the assay with MDA-MB-231 breast, -70% (active); with RXF 393 renal, -41.3% (active); with LOX IMVI melanoma, -73.8% (active); in the assay on UO-31 renal it was 0% (active). In addition, the growth is -38.8% (active) with CCRF-CEM leukemia; -3.33% (active) in the assay on HS 578T breast; -4.02% (active) in the assay on NCI/ADR-RES ovarian; 8.81% (active) in the assay with SW-620 colon; 2.48% (active) in the assay on KM12 colon; -31.7% (active) with MDA-MB-468 breast.
`C#CC[Se]C(=O)c1ccc2n[se]nc2c1`: the growth in the assay on NCI-H23 lung was 77%; with HOP-92 NSCLC, 77%; in the assay with K-562 leukemia, 4.82% (active); in the assay with RXF 393 renal, 70.8%; in the assay on UO-31 renal it was 22.6%; in the assay with CCRF-CEM leukemia it was -24.8% (active). Moreover, the growth with MOLT-4 leukemia was 22.9%; in the assay with SR leukemia, 3.84% (active); with OVCAR-5 ovarian it was 75.7%; with MCF7 breast, 31.6%; in the assay on KM12 colon it was 95.2%; in the assay with MDA-MB-468 breast, 25.9%.
